In ChEMBL document CHEMBL3988442, “University of Dundee, Small-Polar-MMV Screening Library” (2021):
Hit rate of the full screen: of about 85,000 compounds, about 440 (0.52%) showed an effect of 50% or more. The full list was thinned out, with strong results kept by preference.

Assay: In vitro enzyme assay to detect hydrolysis of chlorophenol red-beta-D-[…] directly proportional to the number of Toxoplasma stably expressing beta-galactosidase
Format: functional, organism-based, Toxoplasma gondii
Set-up: scale not given: in the data most compounds retested in dose-response had high values

SMILES	Percent Effect (50 µM) [%]	Percent Effect (10 µM) [%]
CC(C)n1nc2c(cc1=O)CN(c1ncnc3ccccc13)CC2	–	-24.89
COCc1[nH][nH]c(=O)c1CCN	-30.62	–
CC(C)C(NC(=O)c1ccco1)C(=O)N1CCOCC1 (stereo not drawn)	-3.141	–
CCc1nnc(NC(=O)c2ccc(S(=O)(=O)NC)o2)s1	-1.635	–
CN(C)c1ncc2c(n1)CN(C1CCSCC1)C2=O	–	78.86
CCn1ccnc1C1CCN(CC(=O)N(C)C)CC1	16.85	–
Cc1ccc(-c2cc(CNc3ncnc4c3CCNCC4)no2)cc1	–	59.71
Cn1nccc1C(=O)NC1CCc2ccccc2OC1 (stereo not drawn)	1.645	–
NC(=O)C1(CNCc2cccc(F)c2)CCOCC1	-0.9049	–
Cn1ncc(C(=O)N2CCN(CCS(C)(=O)=O)CC2)c1Cl	–	67.81
O=C(CN1CCN(C(=O)c2sccc2C2CC2)CC1)NC1CC1	–	2.485
OC1CCN(Cc2c(-c3ccco3)[nH]c3ncccc23)CC1	–	-9.681
CC1(C)CCN(C(=O)Nc2ccsc2)CCS1(=O)=O	14.26	–
COc1ccc(NC(=O)c2ccc(Br)cn2)cc1CO	-27.31	–
CNS(=O)(=O)N1CCc2ccccc2C1	30.15	–
COc1ccc(NS(=O)(=O)c2cnc(NC(C)=O)s2)cc1	–	74.55
CN(C)c1ncccc1CNC(=O)c1ccoc1	-3.271	–
CCCC(=O)NCCCNC(=O)c1ccc(C)nc1	-3.506	–
CCCc1nc(C(=O)NCCc2cccnc2)cs1	-0.1814	–
CC(C)(C)NC(=O)CNC(C)(C)c1nccs1	-6.241	–

SMILES	Percent Effect (50 µM) [%]	Percent Effect (10 µM) [%]
Cc1ccc(CN(CCCn2ccnc2)Cc2c(F)cccc2F)s1.O=C(O)CC(O)(CC(=O)O)C(=O)O	–	36.95
CC(=O)N1CCN(c2nccn2C)CC1	15.57	–
COc1cccc(N2Cc3nc(=O)[nH]n3C2=O)c1	–	-7.908
N#CC1CCN(C(=O)c2ccc(SCCO)cc2)CC1	-14.8	–
CN(C)c1cc(C2CCCN(C(=O)Cn3cc(Cl)cn3)C2)ccn1 (stereo not drawn)	–	0.9748
CCn1c(NCc2ccco2)nc2c(C)nn(C)c2c1=O	–	8.368
COCCC1(CN2CCCC(C(N)=O)C2)CCC1 (stereo not drawn)	-0.683	–
COc1ccc(Cl)cc1C(=O)NCc1cnn(C)c1C	–	-4.944
Cc1nn(C)c2c(=O)n(Cc3ccccc3)nnc12	–	61.89
CCCNC(=O)c1cc(-c2cnc(N3CCCC3)nc2)cn1C	–	59.81
CCN1CC2(CC1=O)CN(Cc1cnn(C)c1)CCN(C(=O)C(C)C)C2.O=C(O)C(F)(F)F (stereo not drawn)	–	-2.705
CCN1CC2(CC1=O)CN(Cc1ccncc1)CCN(C(=O)C(C)C)C2.O=C(O)C(F)(F)F.O=C(O)C(F)(F)F (stereo not drawn)	–	78.24
Cc1c(S(=O)(=O)N2CCC(N)CC2)cnn1C	-0.6017	–
NCCNc1ccc2ccccc2n1	-5.159	–
Cc1cn2c(n1)C(CNCc1cnn3ccccc13)CCC2 (stereo not drawn)	–	-1.725
COCCNc1nc(-c2ccc(O)cc2O)cs1	0.3364	–
CC(C)n1cc(S(=O)(=O)N2CCCCC2)cn1	–	1.913
Cc1[nH]c2ccccc2c1-c1ccnc(N[C@@H](C)CO)n1	–	58.12
CC(C(=O)Nc1nccs1)N1CCc2nn(C)c(=O)cc2C1 (stereo not drawn)	–	7.43
O=C(c1cccc(N2CCNC2=O)c1)N1CCOCC1	-16.74	–

SMILES	Percent Effect (50 µM) [%]	Percent Effect (10 µM) [%]
CNC(=O)C1(N(C)CCc2ccccc2)Cc2ccccc2C1	–	52.85
CS(=O)(=O)N1CCC(CN)C1 (stereo not drawn)	0.02635	–
Cc1cc(C(=O)N2CCN(c3nc4c(C(C)C)cccc4s3)CC2)no1	–	14.68
COc1c(CNC2(c3ccc(Cl)cc3)CCC2)c(C)nn1C	–	7.233
Cc1nn(C)c2c(NCc3cccnc3)nc(C(C)C)nc12	–	25.8
O=C(NC1=NCCS1)c1cc2cc(F)ccc2s1	-6.521	–
C=C(Br)CN1CCN(CCNC(=O)C2CCC2)CC1	-27.84	–
N#Cc1ccnc(SCC(=O)Nc2ccncc2)c1	98.13	–
CN(CCC#N)CC1CCN(CCO)CC1	-6.076	–
Cc1nc(N2CCN(C(=O)C3CC3)CC2)c2c(n1)c(C)nn2C	–	0.4782
O=C(NCCN1CCCC1)Nc1cccc2cn[nH]c12	-2.677	–
O=C(NC1CCCSC1)N[C@H](CO)Cc1ccccc1 (stereo partly drawn)	1.879	–
CCn1nc(C)c2nnn(CC(=O)Nc3ccccc3)c(=O)c21	–	1.414
Clc1cnn(CCN2CCN(C3CCNC3)CC2)c1 (stereo not drawn)	12.09	–
OCCOc1ccc(NCc2cccnc2)cn1	–	0.5408
C1CCC(COCCc2noc(C3CNC3)n2)C1	57.88	–
CC(=O)Nc1ncc(S(=O)(=O)N2CCC(C)CC2)s1	–	-14.89
Clc1cccc(-c2cccc(N3CCC(NC4CCOCC4)CC3)c2)c1	–	94.46
